The entries come from a sample that favours hits as a whole.
Pf Dd2 growth = blocks in vitro growth of P. falciparum Dd2. P. falciparum Dd2 growth, SYBR Green, 72 h. AID 1347417. Potency, µM (top dose mostly 28.9 µM), most hits filed as inhibitors. 120,000 tested, 4.3% active; active = well fitted inhibition curve with a large enough effect; note: nearly all actives have a fitted effect of over 65% in size
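Readout: SYBR Green fluorescence, 485 nm excitation, 535 nm emission, after ~16 h lysis at 37C. Before that, Dd2-infected red cells (2.5% hematocrit) grew 72 h with compound, 29 uM top final concentration.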
Large screens that a line does not name were inactive.

COCCCN1C(=O)c2[nH]nc(-c3cc(C)ccc3O)c2C1c1ccc(F)cc1 (centres undefined)	none
Cc1cc(C(F)(F)F)nn1CC(=O)N1CCCC(c2[nH]ccc2C(N)=O)C1 (centres undefined)	none
CNC(=O)[C@@H]1CN(C(=O)c2ccc(C)[nH]c2=O)C[C@H]1c1nc(COC)no1	none
O=C1CCN(C(=O)Nc2ccccc2)CCCC(c2nc(-c3cnccn3)no2)CCN1 (centres undefined)	none
O[C@]1(c2ccccc2)CCN(Cc2ccncc2)C[C@H]1N1CCCC1	Pf Dd2 growth 0.71µM
CC(NC(=O)c1cc2c(s1)CCN(C(=O)c1ccccc1)C2)c1ccc(F)cc1 (centres undefined)	none
CCC(C)NC(=O)C1COC2(CCN(C(=O)CC(C)C)CC2)N1C(=O)c1cccc(OC)c1 (centres undefined)	none
COc1ccccc1CCN1Cc2cc(NC(=O)Cc3cccs3)ccc2OC(C)C1=O (centres undefined)	Pf Dd2 growth 11.2µM
CCN(CC)C[C@H]1CN2CC[C@H]1C[C@@H]2CNS(=O)(=O)c1ccc(Cl)cc1	none
Cc1cc(C)c(S(=O)(=O)N2CC(c3nc(Cc4ccccc4)no3)C2)cc1C	none
Cc1noc(C)c1CC(=O)NC1CCCc2c1[nH]c1c(Cl)cccc21 (centres undefined)	Pf Dd2 growth 7.9µM
O=S(=O)(N[C@H]1[C@H](O)[C@H](O)C[C@@H]1c1cncnc1)c1ccc(C(F)(F)F)cc1	none
COc1ccc(OC)c(S(=O)(=O)N2CCC(n3cnnc3C)CC2)c1	none
C=CCNC(=O)O[C@@H]1CC(C(=O)N[C@@H](Cc2ccc(OC)cc2)C(N)=O)=C[C@@H](NC(=O)c2ccc(OC)cc2)[C@H]1O	none
O=C(Nc1ccc([C@@H](O)[C@H]2COCC(=O)N2Cc2ccc(C(F)(F)F)cc2)cc1)c1ccco1	none
O=C1c2[nH]nc(-c3ccccc3O)c2C(c2ccc(Cl)cc2)N1CCc1ccccc1 (centres undefined)	Pf Dd2 growth 8.9µM
Cc1nc(-c2c3n(c(=O)n(Cc4cccc(Cl)c4)c2=O)CCCCC3)no1	none
Cc1noc(C)c1S(=O)(=O)N1CCC(N2CCOC2=O)CC1	none
Cc1ccc(CNC(=O)C2N(C(C)C)C(=O)C23CCCC3)o1 (centres undefined)	none
CCC(C)NC(=O)C(NC(=O)c1cccc(C)c1)C1CCN(C(=O)c2ccccc2F)CC1 (centres undefined)	none
O=C1Nc2cnccc2C2(CCN(C(=O)OCc3ccccc3)C2)O1 (centres undefined)	none
CS(=O)(=O)c1ccc(CN2CCOC[C@H]2c2ncc(-c3ccc(F)cc3F)[nH]2)cc1	none
CCc1noc(-c2cccn3c(CNC(=O)c4ccoc4)nnc23)n1	none
COc1ccc(N2CC(C(=O)N3CCC(C(=O)NCc4cccs4)C3)NC2=O)cc1 (centres undefined)	none
N#Cc1ccc(S(=O)(=O)N[C@H]2[C@H](O)[C@H](O)C[C@@H]2c2ccc(C(F)(F)F)cc2)cc1	Pf Dd2 growth 11µM
CCn1cc(CN2CCC3(CCC3NC(=O)COC)CC2)cn1 (centres undefined)	none
Cc1ccc(-c2cnc([C@@H]3COCCN3Cc3cnc[nH]3)[nH]2)cc1	none
COC(=O)[C@@H]1Cc2c([nH]c3ccccc23)[C@H]2C[C@@H](NCCNC(C)=O)C[C@@H](c3ccc(C(C)C)cc3)N21	none
FC(F)(F)Oc1ccc2c(c1)NC(c1ccncc1)=NC(c1cccs1)=N2	none
CCc1ccccc1NC(=O)N1C[C@@H](F)C[C@H]1C(=O)N1CCCCC1	none
COc1ccc(CCN2C(=O)c3[nH]nc(-c4ccccc4O)c3C2c2ccc(O)c(OC)c2)cc1 (centres undefined)	Pf Dd2 growth 10µM
Cc1noc(C)c1C(=O)NC1CCCc2c1[nH]c1c(Cl)cccc21 (centres undefined)	none
CC(C)(C)c1cnc([C@@H]2COCCN2Cc2ccc(Cl)cc2)[nH]1	Pf Dd2 growth 4µM
COc1ccccc1CC(=O)N1CCC2(CC1)NC(=O)N(Cc1ccccc1)C2=O	none
COc1ccccc1-c1ccc2ncc(Nc3ccc(CCO)cc3)n2n1	none
Cn1cc([C@@H](NC(=O)c2scc3c2CCCC3)C2CC(O)C2)cn1 (some centres undefined)	none
COc1ccccc1C1C=C(c2ccc(F)cc2)Nc2nc(-c3ccc(Cl)cc3)nn21 (centres undefined)	Pf Dd2 growth 11µM
Cc1ccc(CCNC(=O)Cn2nc(C)n(CCc3ccccc3)c2=O)o1	none
CCOc1ccc(NC(=O)CC2C(=O)N(c3ccccc3)C(=O)N2C2CCCC2)cc1 (centres undefined)	none
COc1ccc(-c2cc(C(=O)Oc3ccc(C)cc3)c3cc(C)ccc3n2)cc1	none
CCNC(=O)N(C1CC1)C1CCOC2(CCN(C(=O)CCc3cccc(OC)c3)CC2)C1 (centres undefined)	none
CCOC(=O)C1CCN(C(=O)c2c[nH]c3ncccc23)CC1	none
COc1cccc(NC(=O)N[C@H]2CCN(C(=O)c3cccn3C)[C@@H]2C(=O)N[C@@H](Cc2cccs2)C(N)=O)c1	none
O=C(O)C[C@@H]1CCN(C(=O)C2CC2)C[C@@H]1CCN1CCC(n2c(=O)[nH]c3ccccc32)CC1	none
CS(=O)(=O)c1ccc(OCC2(CNCc3ccc(F)c(F)c3)C[C@@H](O)[C@@H](O)C2)cc1 (some centres undefined)	none
COc1cc2c(cc1OC1CCCC1)NC(=O)C21CCN(c2ncc(F)cn2)CC1	none
C[C@@H]1CN(C2(C(=O)NCc3ccncc3)Cc3ccccc3C2)C[C@H](C)O1	none
COC(=O)[C@@H]1Cc2c([nH]c3ccccc23)[C@H]2C[C@@H](NC3CC3)C[C@@H](c3ccc(F)cc3)N21	Pf Dd2 growth 4.47µM
O=C1CC(c2c(F)cccc2Cl)c2c(ccc3ccccc23)N1 (centres undefined)	none
COCCN1C(=O)[C@@H]2C[C@@H](CN2Cc2ccc(C(F)(F)F)cc2)Oc2ccccc21	Pf Dd2 growth 14.1µM
Cc1cccn2c(=O)c(C(=O)NCCc3ccc(Cl)cc3)cnc12	none
O=C(Nc1ccc(Cl)cc1)N1CCn2c(nnc2C2CC2)C1	none
CN1CCN(C[C@H]2CN3CC[C@H]2C[C@@H]3CNC(=O)Nc2ccccc2)CC1	none
COCCNC(=O)c1cc(-c2ccccc2Oc2ccccc2)cc2ncn(C)c12	none
CN(Cc1cnccn1)C(=O)CC(c1ccccc1)c1ccccc1Cl (centres undefined)	none
Cc1noc(C)c1C(=O)NC1CCCc2c1[nH]c1ccc(F)cc21 (centres undefined)	none
Cc1ccc(NC(=O)c2cn(-c3ccccc3)nc2-c2ccccc2)cc1	none
COc1ccc(NC(=O)Cn2c(=O)n(-c3ccccc3)c(=O)c3c2cc(C)n3C)cc1OC	none
Cn1cnc(C(=O)N2CCC(N(Cc3ccccc3)C3CCOCC3)CC2)c1	none
CN(Cc1ccccc1CN1CCCC1)C(=O)C1CC2(CCNCC2)CN1C (centres undefined)	none
O=C(CC(F)(F)F)NCCc1noc(C2CC2)n1	none
COc1cc2c(cc1OCc1ccccc1)N([S+](=O)([O-])c1ccc3c(c1)CCO3)CC21CCN(C)CC1	Pf Dd2 growth 3.55µM
COC(=O)CNC(=O)c1nc(-c2ccsc2)c2cnccn12	none
O=C(NCc1nnc2ccc(-c3ccccc3)nn12)c1ccc(Cl)cc1	none
CCc1cc(N2CCOC(c3ccc4cc(OC)ccc4c3)C2)nc(C)n1 (centres undefined)	none
CCOc1ccc(CN2CCC(CO)(Cc3ccccc3Cl)CC2)cc1	none
CCn1cc(S(=O)(=O)N2CCC(Oc3ccc(-c4noc(COC)n4)cc3)C2)cn1 (centres undefined)	none
CC(=O)N1CCC(N2CCOC[C@H]2c2ncc(-c3ccc(S(C)(=O)=O)cc3)[nH]2)CC1	none
O=C(c1ccccc1F)N1CCCC2(C1)NC(=O)N(Cc1ccccc1)C2=O (centres undefined)	none
COC[C@@H]1CN(C(=O)COc2ccc(Cl)cc2C)C[C@H]1C(N)=O	none
CN1CCN(C(=O)c2cnn(-c3cccc(F)c3)c2C2CCN(C(=O)OC(C)(C)C)CC2)CC1	none
CC(C)n1cc2cc(C(=O)N3CCN(c4ccc(F)cc4)CC3)sc2c1	none
CC(=O)NCC(=O)N1CC(F)(F)C[C@H]1c1nc(-c2ccccc2)no1	none
Cc1csc(NC(=O)c2nc3c(o2)CCN(Cc2c(C)noc2C)CC3)n1	none
Cn1cccc1C(=O)N1CCC(c2[nH]ncc2Cc2ccccc2)CC1	none
CCOc1cc(C2c3c(oc4ccccc4c3=O)C(=O)N2Cc2ccc(OC)cc2)ccc1O (centres undefined)	none
CCCCCCN1CCC2(CC1)Cc1ccccc1CNC2=O	none
CCOc1ccc(-c2nonc2NC(=O)c2ccco2)cc1OCC	Pf Dd2 growth 2.51µM
